PLAP act – human PLAP activation; P05187; activation fold at 20 µM; actives 1.2% (n = 96,000); AID 696; purified PLAP enzyme, luminescent substrate read-out; active compounds read high; in the data active = activation fold above about 2
Target sequence (P05187 whole entry, looked up): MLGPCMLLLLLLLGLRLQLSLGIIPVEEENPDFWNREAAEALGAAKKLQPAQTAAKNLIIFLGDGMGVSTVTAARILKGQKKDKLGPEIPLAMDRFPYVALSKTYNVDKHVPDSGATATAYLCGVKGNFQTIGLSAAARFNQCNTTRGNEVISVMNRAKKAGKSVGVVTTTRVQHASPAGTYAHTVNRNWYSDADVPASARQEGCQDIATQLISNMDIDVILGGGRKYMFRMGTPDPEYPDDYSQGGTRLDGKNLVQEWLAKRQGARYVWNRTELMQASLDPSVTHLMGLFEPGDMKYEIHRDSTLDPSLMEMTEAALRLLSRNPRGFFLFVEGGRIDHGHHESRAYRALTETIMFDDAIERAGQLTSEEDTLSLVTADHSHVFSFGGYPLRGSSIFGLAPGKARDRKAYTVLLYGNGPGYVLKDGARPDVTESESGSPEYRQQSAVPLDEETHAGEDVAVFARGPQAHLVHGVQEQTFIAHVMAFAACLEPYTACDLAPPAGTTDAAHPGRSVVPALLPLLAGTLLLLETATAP
CYP2C19 inhib – inhibitors of human CYP2C19; actives 21% (n = 96,000); CYP2C19 Supersomes, luciferin-H EGE luminescence, 30 min; inhibition, % at 5 µM;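 active = CYP2C19 inhibition above a set limit at 5 µM in the primary screen, cut at about 50% in these data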;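 also: plate controls were negative control wells for no effect and 2.5 mM tranylcypromine positive control for full effect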
CYP2C9 inh – human CYP2C9 inhibition. P11712. CYP2C9 Supersomes, luciferin-H conversion, luminescence. inhibition, % at 5 µM. actives 20% (n = 96,000). AID 777;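 active = blocking of liver enzyme CYP2C9 beyond about 50% at 5 µM, limit read from the data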
CYP2C9 act – increases human cytochrome P450 2C9 activity | AID 1024 | P11712 | recombinant CYP2C9, luciferin-H conversion, luminescence; active compounds read high; factor 1 = untreated enzyme, 0 = blocked | activation factor at 5 µM | actives 1.4% (n = 96,000);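 active = activation factor of 2 or more for CYP2C9 at a 5 µM dose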;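 also: 0 = sulfaphenazole-blocked wells and 1 = vehicle-only wells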
CYP2C19 act – increases human CYP2C19 enzyme activity | P33261 | recombinant CYP2C19, luciferin-H EGE luminescence; active compounds read high; 0 = fully inhibited enzyme, 1 = untreated enzyme | activation factor at 5 µM | 96,000 tested, under 10 active;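 active = activation factor of at least 2 at 5 µM in the primary screen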;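 also: 0 = wells with 2.5 mM tranylcypromine and 1 = vehicle-only wells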
The depositor's hits bear a star. This is a sample that favours compounds with a hit; in the whole collection about 31% have one here.

SMILES	PLAP act	CYP2C19 inhib	CYP2C9 inh	CYP2C9 act	CYP2C19 act
COc1cccc(OC)c1C(=O)N1CCN(Cc2ccncc2)CC1	1.1	78*	63*	0.4	0.2
CCc1c(C)nc2ncnn2c1N1CCCC(C(=O)Nc2cc(F)ccc2C)C1 (stereo not drawn)	1.7	23	85*	0.2	0.8
CCN(CC)CCN1C(=O)c2ccccc2NC1c1cc(OC)c(OC)c(OC)c1 (stereo not drawn)	1.4	-2	-9	1.1	1
CCCCc1cc(=O)oc2cc(OCc3cc(OC)c(OC)c(OC)c3)c(Cl)cc12	1.2	14	2	1	0.9
O=C(N1CCOCC1)N1CCCN(C(=O)N2CCOCC2)CC1	1	0	-19	1.2	1
CCOC(=O)c1ccccc1NC(=O)COC(=O)c1ccc(C)c(S(=O)(=O)N2CCOCC2)c1	0.9	19	61*	0.4	0.8
CCC(=O)N1CCc2cc(S(=O)(=O)CCC(=O)NCc3ccc4c(c3)OCO4)ccc21	0.9	23	29	0.7	0.8
CCOCCN(C(=O)COC)c1cccc(OC)c1	1.1	20	0	1	0.8
Cc1ccc(-n2[nH]c(C)c(C=Nc3ccc(C)cn3)c2=O)cc1	1.4	30	42	0.6	0.7
N#CC1=C(N)Oc2cc(O)ccc2C1c1ccncc1 (stereo not drawn)	0.9	84*	92*	0.1	0.2
CCOC(=O)c1cc(CC)sc1NC(=O)c1ccc2c(c1)OCCO2	0.9	-3	25	0.7	1
CC1(C)Cc2c(sc3c2c(=N)n(Cc2ccco2)c(=O)n3CC(=O)Nc2cccc(Cl)c2)CO1	1.8	28	45	0.6	0.7
O=C(Nc1ccc2c(c1)OCO2)C1CC(c2ccc(F)cc2)=NO1 (stereo not drawn)	0.8	53*	21	0.8	0.5
CC(CC(=O)c1cccs1)CC(=O)c1cccs1	0.8	100*	93*	0.1	0
CCOC(=O)C1C(=O)CC(O)(c2ccccc2)CC1c1ccccc1 (stereo not drawn)	1	73*	82*	0.2	0.3
O=S(=O)(c1cc(Cl)ccc1Cl)N1CC2CCCN2c2ccc(C(F)(F)F)cc21 (stereo not drawn)	0.9	17	82*	0.2	0.8
CC(=O)Nc1cccc(-c2nnc(SCc3ccccc3C#N)n2C)c1	0.8	62*	-6	1.1	0.4
Cc1nc2cncc(Br)c2n1C	0.9	-4	-3	1	1
CCOCCOC(=O)C1=C(C)N(C)C(=O)NC1c1ccccc1Cl (stereo not drawn)	1.2	54*	12	0.9	0.5
Cc1c(-c2nc(N)nc(Nc3ccccc3)n2)oc2ccccc12	1.3	23	84*	0.2	0.8
Cc1ccc2nsnc2c1N(S(C)(=O)=O)S(C)(=O)=O	1	63*	21	0.8	0.4
Cc1ccccc1NC(=S)NCc1ccc2c(c1)OCO2	0.8	90*	25	0.8	0.1
CCOC(=O)N1CCN(CC(O)COC2CC(C)CC(C)(C)C2)CC1 (stereo not drawn)	1.4	-4	6	0.9	1
O=C(Nc1ccc(NC(=O)C2CC2)nc1)c1cccnc1	1	5	15	0.8	1
COCCOC(=O)C1=C(C)NC2=C(C(=O)CCC2)C1c1ccc2c(c1)OCO2 (stereo not drawn)	0.9	84*	96*	0	0.2
SMILES	PLAP act	CYP2C19 inhib	CYP2C9 inh	CYP2C9 act	CYP2C19 act
CC1Cc2ccccc2N1C(=O)COc1nc2ccccc2nc1N1CCOCC1 (stereo not drawn)	1.3	20	47	0.5	0.8
Cc1cc(NC(=O)CSc2nnc(-c3c[nH]c4ccccc34)n2-c2ccc(Cl)cc2)no1	0.7	-12	-25	1.2	1.1
CCOc1ccc(N/C=C/C(=O)c2ccc(OC)cc2)c([N+](=O)[O-])c1	0.7	26	-200	3*	0.7
CC1CCCN(C2=NC(=O)/C(=C/c3cn(-c4ccccc4)nc3-c3cccc(S(=O)(=O)N(C)C)c3)S2)C1 (stereo not drawn)	1.1	37	65*	0.3	0.6
Cc1ccc(C)c(C2=CSC3=NCCN23)c1	1	52*	30	0.7	0.5
Cc1nc2c(C(=O)NCCC3=CCCCC3)c[nH]n2c(=O)c1Cl	1.3	-8	56*	0.4	1.1
Cc1ccc(-c2nn(C)c(=O)c3ccccc23)cc1CN1CCOCC1	1.2	14	28	0.7	0.9
O=C1C=C(c2ccc(Cl)cc2)OC2(CCCC2)O1	0.9	24	36	0.6	0.8
COc1ccc(NS(=O)(=O)c2cc(OC)ccc2NC(=O)c2cc(C)oc2C)cc1	1.2	91*	44	0.6	0.1
COc1ccc(OC)c2c1CC(C)(C)NC2=O	0.9	-12	5	0.9	1.1
CCOCCCNC(=O)c1ccc2c(c1)N(Cc1ccccc1)C(=O)CS2=O (stereo not drawn)	1.4	34	42	0.6	0.7
Cc1cc(C(=O)N2CCN(c3cccc(Cl)c3)CC2)c(C)o1	1	42	60*	0.4	0.6
CNc1c([N+](=O)[O-])cnn1-c1ccc(Cl)cc1Cl	1.1	53*	34	0.7	0.5
CSc1ccc(S(=O)(=O)NCc2ccc(C)cc2)cc1	0.9	95*	-62	1.6	0.1
CCC(C)c1ccccc1NC(=S)Nc1cccnc1 (stereo not drawn)	1	42	25	0.8	0.6
CCOC(=O)CN1CC23C=CC(O2)C(C(=O)Nc2ccc(F)c(C)c2)C3C1=O (stereo not drawn)	1.7	36	0	1	0.6
O=C1N(CC(=O)N2CCc3ccccc32)CCN1Cc1ccc(Cl)cc1	1	19	-134	2.3*	0.8
CCCN(CCC)S(=O)(=O)c1ccc(NC(=O)c2cc(C(=O)OC)cc([N+](=O)[O-])c2)cc1	1	18	-2	1	0.8
Cc1ccc2nc(-c3ccccc3)cc(C(=O)NCCCn3ccnc3)c2c1	1.1	81*	98*	0	0.2
COc1ccc(OCCC(=O)Nc2cc(C)on2)cc1	0.9	63*	29	0.7	0.4
COc1ccc(NS(=O)(=O)c2ccc(SC)cc2)c(OC)c1	0.9	87*	-60	1.6	0.1
O=S(=O)(NCc1ccco1)c1cccc(S(=O)(=O)N2CCCCC2)c1	0.9	35	9	0.9	0.6
CSc1nc(C)cc(OCCNS(=O)(=O)c2cc(C)ccc2C)n1	0.8	40	46	0.5	0.6
Cc1ccc(-c2nn(-c3ccccc3)cc2C2CC(c3cccs3)=NN2C(=O)CCCC(=O)O)cc1 (stereo not drawn)	1.5	9	61*	0.4	0.9
O=C(C1CCN(S(=O)(=O)N2CCOCC2)CC1)N1CCN(Cc2ccccc2)CC1	1.2	-12	0	1	1.1
SMILES	PLAP act	CYP2C19 inhib	CYP2C9 inh	CYP2C9 act	CYP2C19 act
Cc1c(C)c2ccc(OCc3ccc(C(=O)O)o3)c(C)c2oc1=O	1.1	1	21	0.8	1
Cn1c(CN2CCCC2)nc2cc(NS(=O)(=O)c3ccc(Cl)cc3)ccc21	1.4	20	2	1	0.8
CC(C)C(=O)Nc1ccc(-c2csc(-c3ccccc3)n2)cc1	0.9	-4	-21	1.2	1
Cc1ccc(S(=O)(=O)C(C#N)c2nc3ccccc3nc2N2CCN(C)CC2)cc1C (stereo not drawn)	1.7	-14	75*	0.2	1.1
C=CCc1c(C)nc(SC)nc1Nc1ccc(C(=O)O)cc1	1.1	-15	-16	1.2	1.2
O=C(c1n[nH]c(=O)c2ccccc12)N1CCN(c2ccc(F)cc2)CC1	0.9	7	1	1	0.9
COC(=O)CN(c1nc(C)c(Br)c(OC)n1)S(=O)(=O)c1ccc(C)cc1	1.1	90*	89*	0.1	0.1

Screening results as filed in PubChem BioAssay.
